# In PubChem BioAssay (Tox21):
# Results filed as inconclusive are left out. Entries that show only a call come without a potency. The source made the active and inactive calls. Calls come from the whole dose curve; as a rule, active = well fitted cell-killing curve with a large enough effect in the repeat runs; inconclusive = weak or mixed curves, or effect the other way; inactive = flat fitted curve, though single readings scatter.
# Assay: Human pregnane X receptor (PXR) small molecule agonists, qHTS cell viability counter screen (AID 1346977); note: nearly all actives have a fitted effect of over 50% in size
# Conditions: PXR-Luc HepG2 viability, CellTiter-Fluor, 24 h; series mostly up to 92.4 µM
# Description: U.S. Tox21 Program National Center for Advancing Translational Sciences [NCATS] NIH Chemical Genomics Center [NCGC] U.S. Environmental Protection Agency [EPA] National Institutes of Environmental Health Sciences [NIEHS] National Toxicology Program [NTP] U.S. Food and Drug Administration [FDA] Tox21 Assay Overview: The human pregnane X receptor (hPXR) regulates the expression of several drug metabolizing enzymes and induction of these proteins is a major mechanism for developing drug resistance in cancer. One such key enzyme catalyzing the drug metabolism is cytochrome P450 3A4 (CYP3A4). Changes in CYP3A4 expression affect drug metabolism, thereby reducing the therapeutic efficacy and altering toxicological response to a drug and which finally causes adverse drug interaction. To screen Tox21 libraries for compounds that activate hPXR-mediated CYP3A4 gene expression, PXR-Luc HepG2 cells were used. Also cytotoxicity of the compounds was tested in parallel by measuring the cell viability using CellTiter-Fluor assay system in the same wells.
# Tox21 Assay Protocol Summary: PXR-Luc HepG2 cells were dispensed at 2,000 per well in 5uL of assay medium containing 5% charcoal-stripped FBS into white solid bottom 1536-well plates (Corning Life Sciences, Corning, NY) using a Multidrop Combi (Thermo Scientific, Waltham, MA) dispenser. The assay plates were incubated at 37 C and 5% CO2 for 5hr, and then 23nL of compounds dissolved in DMSO and positive control were transferred using a Pintool station (Wako, San Diego, CA). The assay plates were incubated at 37C and 5% CO2 for 24hr. For cytotoxicity read, after 23hr incubation at 37C, 1uL CellTiter-Fluor reagent (Promega Corporation, Madison, WI) was added to each well of the assay plates using Flying Reagent Dispenser (FRD, Aurora Discovery, San Diego, CA). After 1hr incubation at 37C and 5% CO2, the fluorescence signal was quantified using a ViewLux plate reader (PerkinElmer, Shelton, CT).
# Potency is the fitted concentration of half-maximal effect.
row,Structure (SMILES),Potency
1,CCCCCCCCCCC(=O)O,inactive
2,CC1CC(OC(=O)C(O)c2ccccc2)CC(C)(C)N1C (stereo not given),inactive
3,CCCCCCCCCCCCCCN(CCO)CCO,61.1 µM (active)
4,O=c1[nH]ncc2ccccc12,inactive
5,C=C/C(C)=C/C/C=C(\C)CCC=C(C)C,inactive
6,CC(C)=CC(=O)C=C(C)C,inactive
7,O=c1cc(-c2ccccc2)oc2cc(O)cc(O)c12,54.5 µM (active)
8,COc1cc(Nc2c(C#N)cnc3cc(OCCCN4CCN(C)CC4)c(OC)cc23)c(Cl)cc1Cl,11.9 µM (active)
9,Clc1cc(Cl)nc(Cl)n1,inactive
10,CC1CC(C)C(=O)C1=O (stereo not given),inactive
11,CCOC(=O)c1ccc(I)cc1,inactive
12,Oc1cccc(Nc2ccccc2)c1,inactive
13,CC(C)Nc1cccnc1N1CCN(C(=O)c2cc3cc(NS(C)(=O)=O)ccc3[nH]2)CC1,inactive
14,C/C=C(/C(=C/C)c1ccc(O)cc1)c1ccc(O)cc1,inactive
15,N#CCc1ccc(Cl)cc1Cl,inactive
16,CC(C)(C)CC(=O)OCC(=O)[C@@]1(O)CC[C@H]2[C@@H]3CCC4=CC(=O)C=C[C@]4(C)[C@H]3[C@@H](O)C[C@@]21C,inactive
17,Oc1cc2c(cc1O)[C@H]1c3ccc(O)c(O)c3OC[C@@]1(O)C2,27.6 µM (active)
18,c1csc(SSc2cccs2)c1,27.3 µM (active)
19,CCCCC(CC)CN (stereo not given),inactive
20,CC(C)(O)c1ccc(CNC(=O)c2cccnc2Oc2ccc3nonc3c2)cc1,inactive

row,Structure (SMILES),Potency
1,C(=C\c1ccccc1)/c1ccccc1,inactive
2,Cc1ccc(Cl)c(Nc2ccccc2C(=O)O)c1Cl,inactive
3,Cc1ccc2c(Br)cc(Br)c(O)c2n1,inactive
4,CC1=C(Br)C(=O)C(Br)=C/C1=C(/c1ccccc1S(=O)(=O)O)c1cc(Br)c(O)c(Br)c1C,20.8 µM (active)
5,NNC(=O)CP(=O)(c1ccccc1)c1ccccc1,inactive
6,C=C(C)C(=O)OCCOCCOC(=O)C(=C)C,inactive
7,CN1C(=O)c2ccccc2C1=O,inactive
8,CCC(C)COC(C)=O (stereo not given),inactive
9,CN1CCCN=C1COC(=O)C(O)(c1ccccc1)C1CCCCC1 (stereo not given),inactive
10,CC(=O)OCC(=O)NCCCOc1cccc(CN2CCCCC2)c1,inactive
11,C=C(C)C(=O)OCCCCCCCCCCCCC,inactive
12,C/C=C\C/C=C/CCCCCCCCOC(C)=O,inactive
13,CCOC(=O)c1ccc(O)c(O)c1,inactive
14,Cc1cc(C)c(N)cc1C,inactive
15,Cc1cccc(O)c1N,inactive
16,O=[N+]([O-])c1ccc(O/N=C/c2cc(Br)c(O)c(Br)c2)c([N+](=O)[O-])c1,30.5 µM (active)
17,C=C(C)CCCC(C)CCO (stereo not given),inactive
18,Nc1cccc2c1CN(C1CCC(=O)NC1=O)C2=O (stereo not given),inactive
19,CN1CCCC(CC2c3ccccc3Sc3ccccc32)C1 (stereo not given),29.8 µM (active)
20,O=C(/C=C/c1ccc(O)c(O)c1)O[C@@H]1C[C@@](OC(=O)/C=C/c2ccc(O)c(O)c2)(C(=O)O)C[C@@H](O)[C@@H]1O,inactive
